Results as given in PubChem BioAssay (NCI).
This is part of a sample that, as a whole, favours compounds with a hit. Of some 79,000 tested, about 15% had one in any assay. Activity calls are given as the source filed them. Rule as the data show it: active = growth inhibition above about 70%; inactive = the rest.

What was measured:
[1] = NCI Yeast Anticancer Drug Screen. Data for the mec2-1 strain (AID 157); settings: S. cerevisiae mec2-1 strain, active compounds read high
How it was run: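 Vehicle-treated cultures served as reference for growth inhibition of compound-exposed mec2-1 yeast.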

[2] = NCI Yeast Anticancer Drug Screen. Data for the rad14 strain (AID 159);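 also: 0% = growth of vehicle-treated control cultures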; settings: S. cerevisiae rad14 strain growth inhibition, active compounds read high
How it was run: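 Test compounds were applied to a repair-deficient yeast strain. Its growth was then compared with that of cultures given vehicle alone, and inhibition was expressed relative to those controls.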

[3] = NCI Yeast Anticancer Drug Screen. Data for the sgs1 mgt1 strain (AID 161);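 also: 0% = growth of cultures given vehicle only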; settings: S. cerevisiae sgs1 mgt1 strain, active compounds read high
How it was run: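 Genetically altered yeast, compound exposure, growth inhibition relative to vehicle.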

[4] = NCI Yeast Anticancer Drug Screen. Data for the CLN2oe strain (AID 163);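 also: 0% = growth of vehicle-only control cultures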; settings: S. cerevisiae CLN2oe strain, active compounds read high
How it was run: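 Inhibition relative to vehicle-treated yeast is reported. Cells: strain with genetic alteration in cell-cycle control, grown with compound.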

[5] = NCI Yeast Anticancer Drug Screen. Data for the cln2 rad14 strain (AID 165);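 also: 0% = growth equal to vehicle treated cultures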; settings: S. cerevisiae cln2 rad14 strain, active compounds read high
How it was run: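 Each compound was tested on cln2 rad14 yeast. Inhibition of growth was calculated against vehicle-exposed controls.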

[6] = NCI Yeast Anticancer Drug Screen. Data for the bub3 strain (AID 167); settings: S. cerevisiae bub3 mutant strain, active compounds read high
How it was run: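 Yeast carrying a defined mutation is treated with each compound, and growth is compared with that of vehicle-exposed cells to give inhibition.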

[7] = NCI Yeast Anticancer Drug Screen. Data for the wt2 strain (AID 169);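 also: 0% = growth of vehicle-treated yeast cultures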; settings: S. cerevisiae wt2 strain growth inhibition, active compounds read high
How it was run: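 Inhibition of yeast growth was determined after compound treatment, normalised to controls receiving only vehicle.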

[8] = NCI Yeast Anticancer Drug Screen. Data for the mlh1 strain (AID 171);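 also: 0% = growth of vehicle-treated control cultures of the same strain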; settings: S. cerevisiae mlh1 strain growth inhibition, active compounds read high
How it was run: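 Vehicle-normalised growth inhibition of a repair- or checkpoint-altered yeast strain following compound treatment.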

[9] = NCI Yeast Anticancer Drug Screen. Data for the sgs1 strain (AID 173);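 also: 0% = growth of vehicle-only control cultures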; settings: S. cerevisiae sgs1 mutant, active compounds read high
How it was run: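 Screen format: yeast with repair or checkpoint alterations, compound exposure, growth read relative to vehicle.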

[10] = NCI Yeast Anticancer Drug Screen. Data for the mlh1 rad18 strain (AID 175); settings: S. cerevisiae mlh1 rad18 strain growth inhibition, active compounds read high
How it was run: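 Vehicle-treated cultures served as the reference for growth inhibition in a yeast strain carrying DNA damage repair alterations exposed to each compound.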

[11] = NCI Yeast Anticancer Drug Screen. Data for the rad18 strain (AID 177); settings: S. cerevisiae rad18 mutant growth inhibition, active compounds read high
How it was run: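 Test articles were incubated with altered yeast defective in DNA damage repair. Results are given as inhibition of growth versus vehicle.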

[12] = NCI Yeast Anticancer Drug Screen. Data for the rad52 strain (AID 147);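 also: 0% = growth of vehicle-treated control cultures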; settings: S. cerevisiae rad52 mutant growth inhibition, active compounds read high
How it was run: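 Vehicle-treated cultures served as the reference for growth inhibition of compound-exposed yeast bearing a DNA repair mutation.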

[13] = NCI Yeast Anticancer Drug Screen. Data for the wt1 strain (AID 149);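 also: 0% = growth of vehicle-treated wt1 cultures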; settings: S. cerevisiae wt1 strain (SPY 50644) growth inhibition, active compounds read high
How it was run: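 wt1 yeast, compound-treated; % growth inhibition vs vehicle control.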

[14] = NCI Yeast Anticancer Drug Screen. Data for the rad50EPP+ strain (AID 151);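 also: 0% = growth of vehicle-treated control cultures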; settings: S. cerevisiae rad50 mutant strain, active compounds read high
How it was run: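 In this screen, rad50EPP+ yeast were exposed to compounds. Growth inhibition was scored against vehicle-treated controls.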

[15] = NCI Yeast Anticancer Drug Screen. Data for the mgt1 strain (AID 153); settings: S. cerevisiae mgt1 mutant growth inhibition, active compounds read high
How it was run: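 mgt1 strain exposed; growth vs vehicle control recorded as inhibition.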

[16] = NCI Yeast Anticancer Drug Screen. Data for the rad50 strain (AID 155);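 also: 0% = growth of vehicle-only cultures of the same strain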; settings: S. cerevisiae rad50 strain growth inhibition, active compounds read high
How it was run: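 Genetically altered yeast (DNA repair pathway); compound treatment; growth inhibition vs vehicle ctrl.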

[17] = at 5.0 µM (retest, dose inferred, filed as 0.5)
[18] = at 50.0 µM (retest, dose inferred, filed as 5.0)

Measured: growth inhibition

COC(=O)c1ccc(NCC2=CC(=O)C=CC2=O)cc1O
active: [1]; at 100.0 µM 89% | [2]; at 11.0 µM 98% | [2]; at 33.0 µM 98% | [2]; at 100.0 µM 92% | [3]; [18] 98% | [3]; at 50.0 µM 93.5% | [4]; at 11.0 µM 78% | [4]; at 33.0 µM 96% | [4]; at 100.0 µM 93% | [5]; [18] 93% | [5]; at 50.0 µM 89.9% | [6]; at 33.0 µM 95% | [6]; [18] 98% | [6]; at 50.0 µM 91.1% | [6]; at 100.0 µM 93% | [7]; at 11.0 µM 94% | [7]; at 33.0 µM 97% | [7]; at 100.0 µM 92% | [8]; at 11.0 µM 90% | [8]; at 33.0 µM 98% | [8]; at 100.0 µM 94% | [9]; at 11.0 µM 76% | [9]; at 33.0 µM 97% | [9]; at 100.0 µM 91% | [10]; [18] 93% | [10]; at 50.0 µM 92.2% | [11]; at 11.0 µM 85% | [11]; at 33.0 µM 97% | [11]; at 100.0 µM 95%
inactive: [2]; at 1.2 µM 33% | [2]; at 3.7 µM 61% | [3]; [17] 50% | [4]; at 1.2 µM 8% | [4]; at 3.7 µM 33% | [5]; [17] 36% | [6]; at 1.2 µM -3% | [6]; at 3.7 µM 10% | [6]; [17] 66% | [6]; at 11.0 µM 20% | [7]; at 1.2 µM 20% | [7]; at 3.7 µM 56% | [8]; at 1.2 µM 17% | [8]; at 3.7 µM 51% | [9]; at 1.2 µM 3% | [9]; at 3.7 µM 30% | [10]; [17] 0% | [11]; at 1.2 µM 18% | [11]; at 3.7 µM 32%

CCN(CC)C(=S)N/N=C(/C)c1cccc(/C(C)=N\NC(=S)N(CC)CC)n1
inactive: [12]; at 1.2 µM -24% | [12]; at 3.7 µM -15% | [12]; at 11.0 µM 7% | [12]; at 33.0 µM 43% | [13]; at 1.2 µM -4% | [13]; at 3.7 µM -12% | [13]; at 11.0 µM 11% | [13]; at 33.0 µM 60% | [14]; at 1.2 µM 16% | [14]; at 3.7 µM 6% | [14]; at 11.0 µM 31% | [14]; at 33.0 µM 48% | [15]; at 1.2 µM 0% | [15]; at 3.7 µM -14% | [15]; at 11.0 µM 0% | [15]; at 33.0 µM 61% | [16]; at 1.2 µM -17% | [16]; at 3.7 µM -25% | [16]; [17] -14% | [16]; at 11.0 µM -12% | [16]; at 33.0 µM 50% | [16]; at 50.0 µM 55.5% | [1]; at 1.2 µM -43% | [1]; at 3.7 µM -3% | [1]; [17] 12% | [1]; at 11.0 µM -8% | [1]; at 33.0 µM 52% | [1]; at 50.0 µM 69.1% | [3]; [17] -5% | [3]; at 50.0 µM 66.7% | [4]; at 1.2 µM 17% | [4]; at 3.7 µM 16% | [4]; at 11.0 µM 31% | [4]; at 33.0 µM 48% | [5]; [17] 21% | [5]; at 50.0 µM 34.5% | [6]; at 1.2 µM 7% | [6]; at 3.7 µM 13% | [6]; [17] 39% | [6]; at 11.0 µM 16% | [6]; at 33.0 µM 56% | [6]; at 50.0 µM 65.2% | [7]; at 1.2 µM 12% | [7]; at 3.7 µM 4% | [7]; at 11.0 µM 10% | [7]; at 33.0 µM 64% | [8]; at 1.2 µM -12% | [8]; at 3.7 µM -7% | [8]; at 11.0 µM 9% | [8]; at 33.0 µM 52% | [9]; at 1.2 µM -14% | [9]; at 3.7 µM -3% | [9]; at 11.0 µM 7% | [9]; at 33.0 µM 39% | [10]; [17] 39% | [11]; at 1.2 µM -1% | [11]; at 3.7 µM 9% | [11]; at 11.0 µM 23% | [11]; at 33.0 µM 59%
active: [12]; at 100.0 µM 90% | [13]; at 100.0 µM 87% | [14]; at 100.0 µM 79% | [15]; at 100.0 µM 91% | [16]; [18] 96% | [16]; at 100.0 µM 86% | [1]; [18] 95% | [1]; at 100.0 µM 86% | [3]; [18] 91% | [4]; at 100.0 µM 91% | [5]; [18] 91% | [6]; [18] 90% | [6]; at 100.0 µM 84% | [7]; at 100.0 µM 89% | [8]; at 100.0 µM 85% | [9]; at 100.0 µM 88% | [10]; [18] 92% | [10]; at 50.0 µM 70.7% | [11]; at 100.0 µM 91%

COC(=O)C1=C(C)NC(C)=C(C(=O)OC)C1c1cccc(/[N+]([O-])=C/c2ccccc2)c1
inactive: [12]; at 1.2 µM 1% | [12]; at 3.7 µM 2% | [12]; at 11.0 µM 9% | [12]; at 33.0 µM 23% | [13]; at 1.2 µM 2% | [13]; at 3.7 µM 4% | [13]; at 11.0 µM 8% | [13]; at 33.0 µM 18% | [13]; at 100.0 µM 50% | [14]; at 1.2 µM -1% | [14]; at 3.7 µM -3% | [14]; at 11.0 µM -4% | [14]; at 33.0 µM 1% | [14]; at 100.0 µM 15% | [15]; at 1.2 µM 1% | [15]; at 3.7 µM 4% | [15]; at 11.0 µM 13% | [15]; at 33.0 µM 33% | [16]; at 1.2 µM -3% | [16]; at 3.7 µM -9% | [16]; [17] 11% | [16]; at 11.0 µM -9% | [16]; at 33.0 µM 29% | [16]; [18] 35% | [16]; at 50.0 µM 64.8% | [1]; at 1.2 µM 3% | [1]; at 3.7 µM 5% | [1]; [17] 11% | [1]; at 11.0 µM 13% | [1]; at 33.0 µM 34% | [1]; [18] 25% | [1]; at 50.0 µM 40.5% | [3]; [17] 51% | [3]; [18] 50% | [3]; at 50.0 µM 51.1% | [4]; at 1.2 µM 4% | [4]; at 3.7 µM 6% | [4]; at 11.0 µM 13% | [4]; at 33.0 µM 33% | [5]; [17] 6% | [5]; [18] 33% | [5]; at 50.0 µM 44.8% | [6]; at 1.2 µM 1% | [6]; at 3.7 µM 4% | [6]; [17] 43% | [6]; at 11.0 µM 10% | [6]; at 33.0 µM 30% | [6]; at 50.0 µM 59.6% | [7]; at 1.2 µM 0% | [7]; at 3.7 µM 1% | [7]; at 11.0 µM 8% | [7]; at 33.0 µM 32% | [8]; at 1.2 µM 3% | [8]; at 3.7 µM 3% | [8]; at 11.0 µM 12% | [8]; at 33.0 µM 39% | [9]; at 1.2 µM 1% | [9]; at 3.7 µM 5% | [9]; at 11.0 µM 12% | [10]; [17] 4% | [10]; [18] 40% | [10]; at 50.0 µM 66% | [11]; at 1.2 µM 2% | [11]; at 3.7 µM 7% | [11]; at 11.0 µM 17% | [11]; at 33.0 µM 48%
active: [12]; at 100.0 µM 90% | [15]; at 100.0 µM 96% | [16]; at 100.0 µM 83% | [1]; at 100.0 µM 83% | [4]; at 100.0 µM 74% | [6]; [18] 79% | [6]; at 100.0 µM 91% | [7]; at 100.0 µM 95% | [8]; at 100.0 µM 96% | [9]; at 33.0 µM 71% | [9]; at 100.0 µM 96% | [11]; at 100.0 µM 93%
